The source of these data is PubChem BioAssay AID1845227 (National Center for Advancing Translational Sciences (NCATS), 2023).

Inconclusive results are not listed. A number with no mark means an inactive call. Activity calls are given as the source filed them. Calls follow the shape of the dose curve; as a rule, active = well fitted inhibition curve with a large enough effect; inconclusive = small, poorly fitted or top-dose-only effect; inactive = no such curve, though single readings can be large or run the other way.
Potency is read from the fitted curve at half-maximal effect.

The experiment addresses Luciferin 4-monooxygenase (Photinus pyralis) (UniProt P08659). In words: Confirmatory firefly luciferase (FLuc) qHTS assay for identification of artifact compounds. The note with it: purified FLuc enzyme, luminescence, 5 min; series mostly up to 38.9 µM; activity change, negative = inhibition: at the top concentration. The text has this:
PI: Alexander Tropsha Ph.D. UNC Eshelman School of Pharmacy University of North Carolina, Chapel Hill, North Carolina Hits from high-throughput screening (HTS) of chemical libraries are often false positives due to their interference with the assay detection technology. In response to this problem, we generated the largest publicly available library of chemical liabilities and developed a free webtool to predict HTS artifacts, both of which are described herein. More specifically, we generated, curated, and integrated HTS datasets for thiol reactivity, redox activity, and luciferase (firefly and nano) activity. Using these curated datasets, we developed and validated several Quantitative Structure-Interference Relationship (QSIR) models to predict nuisance behavior. […] These models were employed for virtual profiling of the National Center for Advancing Translational Science's (NCATS) in-house library, and 256 compounds for each assay were selected for the experimental validation of nuisance behavior. The BA for these external predictions ranged from 58 to 78% for compounds within the applicability domains of the models. […] The models developed in this study, along with aggregation models previously developed by our group (SCAM Detective) were implemented in "Liability Predictor," an online tool which may be used as part of chemical library design or for triaging HTS hits. Both the models and the curated datasets are publicly available at https://liability.mml.unc.edu/.
PROTOCOL TABLE SEQUENCE No. (e.g., 1, 2, 3, etc.); […] (e.g., Cells, Incubation, Reagent, etc.); VALUE; DESCRIPTION. 1; Reagent; 3 uL; Luciferase substrate mixture. 2; Compounds and control; 16 nL; Kalypsis pin tool (Wako USA) equipped with a 1536-well pin head. 3; Incubation; 15 min. 4; Reagent; 1 uL; Luciferase enzyme. 5; Incubation; 5 min. 6; Detection; Luminescence, ViewLux microplate reader. NOTES (numbers refer to Sequence numbers above) 1. 3 uL of luciferase substrate mixture containing D-luciferin and ATP (final concentrations of 10 uM and 10 uM, respectively) in assay buffer (10 mM Mg-acetate, 0.01% Tween-20, 0.05% bovine serum albumin, 50 mM Tris acetate, pH 7.6) was dispensed into all wells of a 1536-well assay plate (solid-bottom white plate; Greiner Bio One, Monroe, NC). 2. A Wako Pin-tool (Wako Automation, Richmond, VA) was used to transfer 16 nL of compounds (consisting of 7-plates in qHTS format, final concentration range 18.3 nM to 114 uM) or control PTC124 (final concentration range 1.22 nM to 40 uM). 3. 15 min. incubation at room temperature protected from light. 4. 1 uL of luciferase enzyme (final concentration 10 nM, Photinus pyralis luciferase) or buffer was dispensed for a final assay volume of 4 uL. 5. Plates were centrifuged (121xg, 15 seconds) and incubated for 5 minutes. 6. Samples were read for luminescence on a ViewLux CCD imager (PerkinElmer). Data were normalized to no-enzyme (0% activity) and no-inhibitor (DMSO; 100%) controls and the resulting percent inhibition data were fitted to a 4-parameter Hill equation using NCATS in-house software.
Background: In qHTS, concentration-response curves come from the screen itself.
For the compound `COc1cccc(NC(=O)CSc2nc3cc(OC)c(OC)cc3c3nc(-c4ccccc4)nn23)c1`, the “activity change, negative = inhibition” value was -2.25%.

As to `COc1ccc(C2Nc3ccccc3C(=O)N2CCCN(C)C)cc1COc1ccc(NC(C)=O)cc1` (stereo not given), the “activity change, negative = inhibition” value is 2.59%.

With `COCCNC(=O)CCCn1c(SCC(=O)Nc2cccc(C)c2)nc2c(sc3ccccc32)c1=O`, the “activity change, negative = inhibition” value is -5.42%.

On to `COc1ccc(Cn2c(CNS(=O)(=O)c3ccc(Cl)s3)nc3cccnc32)cc1`, for which the “activity change, negative = inhibition” value was 3.97%.

For `CC1=CC23C(=O)C(C=C(CO)[C@@H](O)[C@]2(O)[C@H]1O)[C@H]1[C@@H](C[C@H]3C)C1(C)C` (stereo not given in full), the “activity change, negative = inhibition” value is 2.27%.

As for `C[C@H](CCC(=O)NCCS(=O)(=O)O)C1CC[C@H]2C3CC[C@@H]4C[C@H](O)CC[C@]4(C)C3C[C@H](O)[C@]12C` (stereo not given in full), the “activity change, negative = inhibition” value is -6%.

`COc1ccc(NC(=O)c2ncoc2-c2ccco2)cc1Cl`: the “activity change, negative = inhibition” value was -4.3%.

In the case of `CNCc1nc(-c2ccc[nH]2)c2cc(Cl)ccc2n1`, the “activity change, negative = inhibition” value is -3.62%.

With `COc1ccc2cc3cc(C(=O)N4CCN(c5ccccc5F)CC4)oc3nc2c1`, the “activity change, negative = inhibition” value is -0.424%.

Turning to `Cc1cc(-c2ccccc2)n2nc(-c3ccc(Cl)cc3)cc2n1`, the “activity change, negative = inhibition” value was -0.184%.

Regarding `CCOc1ccc(N=C(C)Nc2ccc(OCC)cc2)cc1`, the “activity change, negative = inhibition” value is -1.18%.

Regarding `CCCOC(=O)c1ccc(NC(=O)C2CC(=O)N(c3ccc(C)cc3)C2)cc1` (stereo not given), the “activity change, negative = inhibition” value was -1.06%.

Regarding `CCCCN(CCCNC(=O)c1cc(Nc2ccc(OC)c(OC)c2)nc2ccccc12)Cc1ccccc1`, the “activity change, negative = inhibition” value is -7.28%.

As to `Cc1cccc(-c2noc(-c3cc(C(C)C)[nH]n3)n2)c1`, the Potency was 6.12 µM (active).

For `C=CCNc1nnc(-c2cccc3ccccc23)o1`, the “activity change, negative = inhibition” value was -0.572%.

`Cc1ccc2oc(C(=O)Nc3ccc(S(=O)(=O)N(C)c4ccccc4)cc3)cc(=O)c2c1`: the “activity change, negative = inhibition” value is 1.46%.

On to `O=C(Nc1cc(-c2ccc(Cl)cc2)no1)c1ccc(F)cc1`, for which the “activity change, negative = inhibition” value is -4.74%.

For `CCOc1ccccc1NC(=O)N(Cc1ccc(C)o1)C1CCN(C(C)=O)CC1`, the “activity change, negative = inhibition” value is 8.24%.

In the case of `Cc1nnc(NC(=O)c2nc(S(=O)(=O)Cc3ccccc3)ncc2Cl)s1`, the “activity change, negative = inhibition” value was 2.84%.

On to `CCCCCCCCCCCCCCCC(=O)N[C@@H](COP(=O)(O)O)C(=O)O`, for which the “activity change, negative = inhibition” value is 3.09%.

In the case of `CC(CCc1ccccc1)NC(=O)Cn1c(=O)nc(-c2ccccc2F)c2cc(Cl)ccc21` (stereo not given), the “activity change, negative = inhibition” value is -4.2%.

Regarding `Cc1cc(NC(=O)c2cccnc2)cc(-c2nc3cc(Cl)ccc3o2)c1O`, the “activity change, negative = inhibition” value is -1.99%.

For `Cc1ccc(-n2nnnc2CNC(=O)C(C)C)cc1C`, the “activity change, negative = inhibition” value was 5.51%.

As for `COc1cc(Br)c(/C=C(\C#N)c2nc3ccccc3[nH]2)cc1OC`, the “activity change, negative = inhibition” value is 24.2%.

As for `COc1cccc(NCc2ccc(O)c3ncccc23)n1`, the “activity change, negative = inhibition” value is 10.5%.

On to `CNc1oc(-c2ccc3cnccc3c2)nc1C#N`, for which the “activity change, negative = inhibition” value was -4.28%.

For the compound `O=C(Nc1cc(Cl)ccc1Cl)c1cc(S(=O)(=O)NCCc2ccccc2)ccc1F`, the “activity change, negative = inhibition” value was -1.97%.

Consider `COc1ccc(OC)c(NC(=O)CC(=O)Nc2ccc3nc4n(c(=O)c3c2)CCCCC4)c1`, for which the “activity change, negative = inhibition” value is 20.1%.

Take `Clc1ccc(-c2noc3ncnc(N4CCCCC4)c23)cc1`: the “activity change, negative = inhibition” value was 3%.

`O=C(Cc1ccccc1)Nc1ccc2oc(-c3cccnc3)nc2c1`: the “activity change, negative = inhibition” value is -9.51% [at 78.4 µM].

Consider `Cc1ccc(NC(=O)c2ccc3[nH]c(C)cc(=O)c3c2)cc1`, for which the “activity change, negative = inhibition” value was 1.25%.

Regarding `Ic1ccc(Nc2nc(NCCN3CCOCC3)nc(N3CCOCC3)n2)cc1`, the “activity change, negative = inhibition” value is 1.03%.

On to `C[C@@H]1O[C@H](O[C@@H]2C(O)[C@H](O)[C@@H](CO)O[C@H]2Oc2cc(O)c3c(=O)cc(-c4ccc(O)cc4)oc3c2)[C@H](O)[C@H](O)[C@H]1O` (stereo not given in full), for which the “activity change, negative = inhibition” value is 12.8%.

With `Cc1cn2c(=O)cc(COC(=O)c3cccc(NC(=O)c4ccccc4C)c3)nc2s1`, the “activity change, negative = inhibition” value is -5.59%.

`CCC(CC)c1nn2c(=O)cc(COc3ccc(NC(=O)c4ccccc4C)cc3)nc2s1`: the “activity change, negative = inhibition” value was -1.2%.

Regarding `NCCCNCCCCNCCCNC(=O)CCc1ccc(O)cc1`, the activity change, negative = inhibition is 2.14% [at 7.25 µM].

For `COc1ccc(C(=O)Nc2ccc3oc(-c4cccnc4)nc3c2)cc1`, the “activity change, negative = inhibition” value is 1.55%.

For the compound `COC(=O)c1scc(-c2ccc(C)cc2)c1S(=O)(=O)N1CCN(c2ccc(C(C)=O)cc2)CC1`, the “activity change, negative = inhibition” value was 14.9%.

Take `COc1ccc(-c2ccc(=O)n(CC(=O)Nc3ccc(OC)c(OC)c3)n2)cc1`: the “activity change, negative = inhibition” value is 9.34%.

As for `CCOC(=O)c1c(C)[nH]c(C)c1S(=O)(=O)N1CCC(C(=O)N2CCN(c3ccccc3)CC2)CC1`, the “activity change, negative = inhibition” value is 1.27%.
